PubChem BioAssay (NCATS)
Records with an inconclusive call do not appear. Values without a mark were called inactive. Active and inactive are the calls of the source. The call rests on the fitted dose curve; in most records, active means well fitted inhibition curve with a large enough effect; inconclusive means small, poorly fitted or top-dose-only effect; inactive means flat fitted curve, though single readings scatter.

Tested on: Zika virus NS2B-NS3 protease
Experiment: Primary screen GU AMC qHTS for Zika virus inhibitors (AID 1347154);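 further: 0% = no-inhibitor control and -100% = no-enzyme control; nearly all actives have a fitted effect of over 70% in size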
Conditions: Zika NS2B-NS3 unlinked protease, AMC fluorogenic substrate; series mostly up to 54.1 µM; activity change, negative = inhibition: at the top concentration
Method in brief: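 Unlinked Zika NS2B hydrophilic domain–NS3 protease complex at 25 nM in 10 mM Tris-HCl pH 8.0, 0.01% Tween 20, with an AMC peptide substrate. Fluorescence change (340/450 nm) over 15 min at room temperature, normalized to controls, fitted to 4-parameter Hill.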

`CCCN1CCO[C@@H]2c3cc(O)ccc3OC[C@H]21` was tested, and the Potency was “inactive”.

Point of comparison: `C[C@](O)(COc1ccc(C#N)cc1)C(=O)Nc1ccc(C#N)c(C(F)(F)F)c1`, “activity change, negative = inhibition” value -6.15%. Against it:
- C1=C2CCCN[C@H]2[C@@H]2C[C@H]1[C@@H]1CCCCN1C2 — higher, 10.5%
- CC(=O)O[C@@]12CO[C@H]1C[C@H](O)[C@@]1(C)C(=O)[C@H](O)C3=C(C)[C@@H](O)C[C@@](O)([C@@H](OC(=O)c4ccccc4)[C@@H]21)C3(C)C — higher, 16.1%
- CCc1c(C(=O)C(N)=O)c2c(OCC(=O)O)cccc2n1Cc1ccccc1 — higher, 2.78%
- C=C1C[C@H]2[C@H]3CCC(=O)[C@@]3(C)CC[C@@H]2[C@@]2(C)C=CC(=O)C=C12 — lower, -8.02%
- Clc1ccccc1C(c1ccccc1)(c1ccccc1)n1cccn1 — higher, 6.9%
- COC1=C[C@@H]2[C@@H]3Cc4ccc(OC)c(O)c4[C@]2(CCN3C)CC1=O — higher, 19.4%
- CCOC(=O)Nc1ccc(NCc2ccc(F)cc2)cc1N — higher, 8.79%
- CC(=O)OCC1=C(C(=O)O)N2C(=O)[C@@H](N)[C@@H]2SC1 — higher, 8.58%
- C#CC1(O)CCC2C3CCC4=CC(=O)CCC4(C)C3CCC21C (centres undefined) — higher, 1.46%
- Cc1nc(-c2ccc(-c3ccc(C(=O)N4CCc5cc6c(cc54)C4(CCN(C)CC4)CO6)cc3)c(C)c2)no1 — higher, 24.4%
- COc1cccc2c1[C@]13CCN(CC4CC4)[C@H](C2)[C@]1(OC)CCC(=O)C3 — higher, 15.1%
- CCN1C[C@]2(OC(=O)c3ccccc3NC(C)=O)CC[C@H](OC)[C@@]34[C@H]5CC6[C@@H](OC)C[C@](O)(C(C[C@@H]23)[C@@H]14)[C@@]5(O)[C@@H]6OC — lower, -15.9%
- CCN1CCN(C(=O)Cc2ccc(Nc3ncc(F)c(Nc4ccc(C(=O)Nc5ccccc5Cl)cc4)n3)cc2)CC1 — lower, -6.17%
- CCC(=O)O[C@@H]1C=C2CCC3C(CCC4(C)C3CC[C@@H]4OC(=O)CC)C2CC1 (some centres undefined) — lower, -9.46%
- C[C@]12COC(=O)C[C@@H]1CC[C@@H]1[C@H]2CC[C@@]2(C)[C@H]1CC[C@]2(C)O — higher, -4.04%
- C=C[C@@H]1CN2CCC1C[C@H]2[C@H](O)c1ccnc2ccccc12 (some centres undefined) — higher, -5.26%
- O=S(=O)(F)Cc1ccccc1 — higher, 10.1%
- C[C@@H]1CC[C@H]2[C@@H](C)C(=O)O[C@@H]3O[C@@]4(C)CC[C@H]1[C@]32OO4 — higher, 12.5%
- O=C(O)COc1ccccc1 — higher, -0.332%
- c1cc2c(cc1[C@H]1OC[C@H]3[C@H]1CO[C@H]3c1ccc3c(c1)OCO3)OCO2 — higher, 5.68%
- CC(C)N(CCNC(=O)CN1CCCC1=O)C(C)C — lower, -11.6%
- C=C[C@@H]1CN2CCC1C[C@@H]2[C@@H](O)c1ccnc2ccccc12 (some centres undefined) — lower, -11.8%
- COc1ccc(N(C(=O)Oc2c(C)cccc2C)c2ccnc(Nc3ccc(N4CCN(C)CC4)cc3)n2)c(OC)c1 — higher, -1.31%
- Cc1ccc(Cl)c(O)c1 — higher, 1.71%
- C[C@@H]1[C@H](O)[C@@H](C)C=CC=CCCC=CC=CC=CC=C[C@H](O[C@H]2O[C@@H](C)[C@H](O)[C@@H](N)[C@@H]2O)CC2O[C@](O)(C[C@@H](O)[C@H](O)CC[C@@H](O)C[C@@H](O)C[C@@H](O)CC(=O)O[C@H]1C)C[C@H](O)[C@H]2C(=O)O — higher, 23.9%
- COc1ccc(CC2NCCc3cc(OC)c(OC)cc32)cc1OC (centres undefined) — higher, 6.16%

Point of comparison: `O=[N+]([O-])c1c2ccccc2cc2ccccc12`, “activity change, negative = inhibition” value -3.52% [at 104 µM]. Against it:
- O=C(Nc1ccccc1-c1ccc(Cl)cc1)c1cccnc1Cl — higher, -2.22% [at 104 µM]
- COCCOCCO — lower, -6.81% [at 104 µM]
- C=CC(=O)NCNC(=O)C=C — higher, -0.251% [at 104 µM]
- CC(C)Oc1cccc(NC(=O)c2ccccc2C(F)(F)F)c1 — lower, -3.54% [at 104 µM]
- ClC1=C(Cl)[C@]2(Cl)[C@@H]3[C@@H]4C[C@@H]([C@H]5O[C@@H]45)[C@@H]3[C@@]1(Cl)C2(Cl)Cl — lower, -12.5% [at 104 µM]
